Rows were chosen to be rich in hits. Some 1.2% of all compounds tested hit in one or more screens of this group.
RGS7-Gao: RGS7-Galphao binding modulators, primary screen, biochemical, multiplexed bead flow cytometry | actives lie on both sides | AID 1439, 2008 | binding response (% of control), % at 10 µM | 0.35% of 220,000 active; in the data active means binding response below about 49% or above about 150%; inconclusive means no clear call, values can overlap the other calls; inactive means in between;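 further: fluorescent Galphao held in activated GDP-AlF4 state binding bead-coupled RGS7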
Target sequence (P09471 whole entry, looked up): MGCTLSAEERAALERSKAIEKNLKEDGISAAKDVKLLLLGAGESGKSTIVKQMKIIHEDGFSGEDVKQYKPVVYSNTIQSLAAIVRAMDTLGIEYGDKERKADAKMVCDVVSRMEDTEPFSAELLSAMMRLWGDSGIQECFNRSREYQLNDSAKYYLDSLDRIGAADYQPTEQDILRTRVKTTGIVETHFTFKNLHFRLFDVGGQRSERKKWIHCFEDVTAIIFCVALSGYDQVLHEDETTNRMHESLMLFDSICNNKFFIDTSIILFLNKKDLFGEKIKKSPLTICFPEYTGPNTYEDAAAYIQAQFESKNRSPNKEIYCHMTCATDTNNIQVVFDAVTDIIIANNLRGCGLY
RGS16-Gao: modulators of RGS16 binding to Galphao, primary screen, biochemical, human proteins, multiplexed bead flow cytometry | AID 1441, 2008 | Regulator of G-protein signaling 16 (Homo sapiens) + Guanine nucleotide-binding protein … | binding response (% of control), % at 10 µM | 0.38% of 220,000 active | bead-based flow cytometry RGS16-Galphao binding, fluorescence; actives lie on both sides;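 further: Galphao activated by GDP with aluminum fluoride before binding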
Target sequence (O15492 whole entry, looked up): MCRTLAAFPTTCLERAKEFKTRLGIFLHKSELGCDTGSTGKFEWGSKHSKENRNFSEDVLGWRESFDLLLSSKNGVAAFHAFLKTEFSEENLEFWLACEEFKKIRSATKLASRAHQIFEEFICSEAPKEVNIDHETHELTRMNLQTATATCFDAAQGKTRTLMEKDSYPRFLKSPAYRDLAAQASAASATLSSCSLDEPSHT
Target sequence (P09471 whole entry, looked up): as the sequence (P09471 whole entry, looked up) above
RGS8-Gao: RGS8-Galphao binding modulators, primary screen, biochemical, multiplexed bead flow cytometry; Guanine nucleotide-binding protein G(o) subunit alpha (Homo sapiens), P09471; actives lie on both sides; response (percent of control binding), % at 10 µM; 0.34% of 220,000 active; AID 1423, 2008; in the data active means response below about 60% or above about 140%; inactive means in between;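 further: Galphao activated as the GDP aluminium fluoride complex binding bead-coupled RGS8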
GSH fluor: compound fluorescence on glutathione beads, profiling panel, artefact control, biophysical, 488/530 nm, flow cytometry | GSH beads flow cytometry, compound fluorescence 488/530 nm; hits give high values | 0.25% of 190,000 active | fluorescence (KMESF) at 10 µM | AID 1776, 2009; in the data active means fluorescence above about 89;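 further: glutathione beads carrying GST-tagged Bcl family fusion proteins plus one bare bead set; values are compound well signal with DMSO vehicle wells as background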
Avidin fluor: green autofluorescence of compounds with avidin beads – biophysical, 488/530 nm, flow cytometry, artefact control, profiling panel; compound fluorescence 488/530 nm; hits give high values; fluorescence (KMESF) at 10 µM; 0.38% of 220,000 active; in the data active means fluorescence above about 47
RGS4-Gao reg: modulators of RGS4 binding to Galphao, primary screen, biochemical, multiplexed bead flow cytometry; actives lie on both sides; AID 1415, 2008; 0.33% of 220,000 active; binding response (% of control), % at 10 µM; Guanine nucleotide-binding protein G(o) subunit alpha (Homo sapiens), P09471; in the data active means binding response below about 49% or above about 150%; inactive means in between;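 further: fluorescent Galphao activated with aluminum fluoride binding bead-coupled RGS4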
RGS4-Gao HTS: modulators of RGS–Galpha-o binding, primary screen, biochemical, multiplexed beads, flow cytometry, RGS4/7/8/16/19 | shares compounds with RGS16-Gao | multiplexed bead flow cytometry | RGS4–Galpha-o binding response, % at 10 µM | 99% of 1,600 active;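 further: fluorescently labeled Galpha-o bound to GDP with aluminium fluoride binding biotinylated RGS beads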
Avidin counter: disruption of biotin probe capture by avidin, counter-screen for RGS protein interaction modulators, biochemical, flow cytometry, bead-based; shares compounds with RGS16-Gao; streptavidin beads, fluorescein-biotin binding; inhibition, % at 10 µM; 1,700 tested, under 10 active; AID 1783, 2009;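 active means inhibition above 50%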;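 further: median green fluorescence of gated singlet beads compared with DMSO control wells; 0% = DMSO wells and 100% = complete loss of bead fluorescence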
RGS8-Gao confirm: RGS8-Galphao binding modulators, confirmation, biochemical, multiplexed bead flow cytometry, single concentration; shares compounds with RGS16-Gao; bead-based flow cytometry RGS8-Galphao binding, fluorescence; actives lie on both sides; binding response (% of control), % at 10 µM; 3% of 1,700 active; AID 1836, 2009; in the data active means binding response below about 72% or above about 130%; inactive means in between;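 further: Galphao activated as GDP AlF4 complex before binding bead RGS8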
RGS7-Gao confirm: RGS7-Galphao binding modulators, confirmation, biochemical, multiplexed bead flow cytometry, single concentration; response (percent of control binding), % at 10 µM; shares compounds with RGS16-Gao; 7.8% of 1,700 active; AID 1837, 2009; bead-based flow cytometry RGS7-Galphao binding; actives lie on both sides; in the data active means response below about 75% or above about 130%; inactive means in between;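 further: fluorescent Galphao activated with GDP and aluminum fluoride binding bead-coupled RGS7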
RGS16-Gao conf: modulators of RGS16-Galphao protein binding, confirmation, biochemical, single concentration, multiplexed bead flow cytometry; 4% of 1,700 active; bead-based flow cytometry; actives lie on both sides; response (% of control binding), % at 10 µM; shares compounds with RGS16-Gao; in the data active means response below about 74% or above about 130%; inactive means in between;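 further: Galphao activated as the GDP aluminium fluoride complex binding bead-coupled RGS16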
RGS4-Gao confirm: modulators of RGS4-Galphao protein binding, confirmation, biochemical, single concentration, multiplexed bead flow cytometry. 4% of 1,700 active. AID 1840, 2009. binding response (% of control), % at 10 µM. shares compounds with RGS16-Gao. actives lie on both sides; in the data active means binding response below about 74% or above about 130%; inactive means in between
RGS19-Gao conf: regulators of RGS19-Galphao binding, confirmation, biochemical, single point, multiplexed bead flow cytometry. 5% of 1,700 active. response (percent of control binding), % at 10 µM. bead-based flow cytometry RGS19-Galphao binding; actives lie on both sides. AID 1841, 2009. shares compounds with RGS16-Gao; in the data active means response below about 50% or above about 160%; inactive means in between;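 further: 100% = no compound control and 0% = blank background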
Numbers without * were called inactive; i = inactive; ? = inconclusive; · = no result shown; [ ] = dose if it differs, or a comment. Unless noted, how the calls were made is not given here.

SMILES | RGS7-Gao | RGS16-Gao | RGS8-Gao | GSH fluor | Avidin fluor | RGS4-Gao reg | Avidin counter | RGS8-Gao confirm | RGS7-Gao confirm | RGS16-Gao conf | RGS4-Gao confirm | RGS19-Gao conf | others
O=C1Oc2ccccc2C(=O)/C1=C\N1CCN(c2ccccc2)CC1 | ? | 96 | 99 | 12 | 10 | 95 | · | · | · | · | · | ·
O=C(O)/C=C/C(=O)Nc1cc(F)ccc1F | ? | 72 | 79 | · | 12 | 79 | · | · | · | · | · | ·
CC(C)n1c(-c2cccnc2)nc2cnccc21 | 121 | 214 | 140*[activator] | 17 | 32 | 122 | · | · | · | · | · | · | RGS4-Gao HTS=122*
Cc1ccc(C)n1-c1ccc(C(=O)O)cc1 | 39* | 73 | 61 | 12 | 11 | 66 | 0 | 96 | 92 | 98 | 98 | 102 | RGS4-Gao HTS=66*
Nc1ccc2c(c1)Nc1ccccc1CC2 | 101 | 103 | 102 | 13 | 11 | 100 | · | · | · | · | · | ·
CCCC(CCC)C(=O)Nc1ccc2c(c1)N(C(=O)CN1CCN(C)CC1)c1ccccc1CC2 | 119 | 253*[activator] | 129 | 24 | 6 | 121 | 1 | 105 | 104 | 102 | 102 | 100 | RGS4-Gao HTS=121*
CC[n+]1c(/C=C/C=C/N(C(C)=O)c2ccccc2)sc2ccccc21 | 149 | 150 | 98 | 25 | · | 14* | -3 | 117 | 243*[activator] | 153*[activator] | 163*[activator] | 278*[activator]
CC1(C)CC(NC(=O)c2ccccc2C(=O)NC2CC(C)(C)NC(C)(C)C2)CC(C)(C)N1 | 96 | 99 | 101 | 12 | 9 | 99 | · | · | · | · | · | ·
COCCCNC(=O)c1ccc2c3c(onc13)-c1ccccc1C2=O | ? | 31 | 60 | · | 3 | 43* | 0 | 69* | 64* | 68* | 94 | 42*
Cc1ccc(SCCNC(=O)/C=C/c2ccc([N+](=O)[O-])cc2)cc1 | 112 | 280*[activator] | 135 | 9 | 17 | 113 | -1 | 100 | 103 | 102 | 102 | 95 | RGS4-Gao HTS=113*
CCOC(CNC(=O)c1cccn2c(=O)c3cc(Cl)ccc3nc12)OCC | 48* | 54 | 71 | 18 | 4 | 52 | 0 | 101 | 99 | 102 | 98 | 106 | RGS4-Gao HTS=52*
NCCCC(=O)O | 103 | 116 | 105 | 20 | 7 | 103 | · | · | · | · | · | ·
CCc1c(O)c(/C(C)=N\O)c(=O)n(-c2ccccc2)c1-c1ccccc1 | 115 | 271*[activator] | 128 | 10 | 14 | 111 | 10 | 105 | 93 | 102 | 93 | 76 | RGS4-Gao HTS=111*
Cc1cc(C)cc(NC(=S)NCc2ccc(S(N)(=O)=O)cc2)c1 | · | 110 | 95 | 12 | · | 97 | 3 | 97 | 105 | 102 | 100 | 108
CCN(C(=O)CSc1nnc2nc(C)cc(C)n12)c1ccccc1 | 103 | 98 | 98 | 26 | 10 | 98 | · | · | · | · | · | ·
O=S(=O)(NCc1cn2ccccc2n1)c1cccs1 | ? | 101 | 104 | · | 4 | 98 | · | · | · | · | · | ·
CN(C)[C@@H]1C(=O)C(C(=O)NCN2CCCC2)=C(O)[C@@]2(O)C(=O)C3=C(O)c4c(O)cccc4[C@@](C)(O)C3CC12 (some centres undefined) | 8.3* | 8 | 18* | 9 | -2 | 21* | -2 | 53* | 26* | 54* | 60* | 35*
COC(=O)C1=C(C)N=c2s/c(=C3\C(=O)Nc4ccccc43)c(=O)n2C1c1ccccc1 (centres undefined) | 114 | 179*[activator] | 120 | 20 | 5 | 118 | 0 | 102 | 103 | 104 | 100 | 94 | RGS4-Gao HTS=118*
CCN(CC)C(=O)C(=O)c1cccn1-c1c(Cl)cccc1C#N | 158*[activator] | 113 | 102 | 12 | 109* | 112 | 1 | 104 | 106 | 104 | 105 | 99 | RGS4-Gao HTS=112*
CC(C)c1ccc(N(CC(=O)NN=C2CCN(C)CC2)S(=O)(=O)c2ccccc2)cc1 | 118 | 108 | 110 | 11 | 5 | 109 | · | · | · | · | · | ·
Cc1ccc(N2CN(Cc3cccnc3)CNC2=S)cc1 | 102 | 102 | 102 | 17 | 17 | 105 | · | · | · | · | · | ·
O=C(CCc1nc2ccccc2s1)NC1CCOC1=O (centres undefined) | ? | 102 | 100 | · | 7 | 99 | · | · | · | · | · | ·
CCOC(=O)c1cccc(NC(=O)Cn2c(CC(=O)NC)nc3ccccc32)c1 | 116 | 191*[activator] | 122 | 10 | 18 | 172*[activator] | -2 | 102 | 109 | 105 | 105 | 117
CN1C(=O)C(O)(CC(=O)c2ccccc2O)c2cc(Br)ccc21 (centres undefined) | 112 | 252 | 148*[activator] | 26 | 6 | 117 | -2 | 107 | 105 | 109 | 105 | 105 | RGS4-Gao HTS=117*
NC[C@@]12CCCC1C1CCC2C1 (some centres undefined) | · | · | · | 45 | · | · | 0 | 102 | 101 | 107 | 103 | 106
CC(C)(C)c1ccc(C(=O)N2CCCN(c3ccc([N+](=O)[O-])cn3)CC2)cc1 | ? | 96 | 98 | · | 6 | 94 | · | · | · | · | · | ·
CCCCC(=O)Nc1cccc(C(C)O)c1 (centres undefined) | 102 | 102 | 103 | 9 | 22 | 103 | · | · | · | · | · | ·
Cn1c(=O)n(C)c2cc(S(=O)(=O)N3CCN(c4ccccc4)CC3)ccc21 | ? | 97 | 99 | · | 6 | 97 | · | · | · | · | · | ·
COc1ccc(CCC(=O)Nc2ccc(Cl)c(S(=O)(=O)N3CCCC3)c2)cc1 | ? | 89 | 94 | · | 6 | 85 | · | · | · | · | · | ·

Screening data deposited in PubChem by NMMLSC.
